Test systems include SK-MEL-2 melanoma; SN12C renal; UO-31 renal; TK-10 renal; ACHN renal; CAKI-1 renal; A498 renal; CCRF-CEM leukemia; MOLT-4 leukemia; EKVX NSCLC.
Holding throughout (test): NCI-60 one-dose screen, 48 h (100 = growth as untreated, 0 = no growth, -100 = all killed)
Settings in all cases: 10 µM unless noted

The record followed here is PubChem BioAssay (NCI).

The panel holds about 83,000 compounds, 20% with a hit somewhere; the sample as a whole holds those more often.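 Method: cells in 96-well plates; compound added at one concentration; 48 h incubation; percent growth measured; values under 10 scored active.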 Unmarked numbers belong to inactive results. Active and inactive are the calls of the source.

Turning to `COc1cc(C2CC(c3ccc(Cl)cc3)=NN2C(C)=O)ccc1Oc1ccnc2cc(Cl)ccc12` (configuration not stated), the growth with SK-MEL-2 melanoma was 67.2%; with SN12C renal, 70.9%; with UO-31 renal, 57.5%; in the experiment with TK-10 renal, 37.4%; in the experiment on ACHN renal it was 18.8%; in the experiment on CAKI-1 renal, 26.1%. For the same molecule, the growth in the experiment on A498 renal is 69%; with CCRF-CEM leukemia, 87.1%; in the experiment with MOLT-4 leukemia it was 97.4%.
As for `C=CCOc1ccc2c(C)cc(=O)oc2c1`, the growth in the experiment on SK-MEL-2 melanoma was 129%; with SN12C renal, 115%; in the experiment on UO-31 renal it was 115%; in the experiment with TK-10 renal it was 91.9%; in the experiment on ACHN renal, 108%; in the experiment with CAKI-1 renal, 97.9%. Besides, the growth with A498 renal is 71%; with CCRF-CEM leukemia, 96.2%; with MOLT-4 leukemia it was 107%.
Consider `CCN(CCC#N)c1ccccc1`, for which the growth in the experiment on SK-MEL-2 melanoma is 106%; in the experiment on SN12C renal, 90.8%; in the experiment on UO-31 renal, 89.1%; in the experiment with TK-10 renal, 117%; in the experiment on ACHN renal, 112%; in the experiment on CAKI-1 renal it was 97.7%. In addition, the growth was 130% in the experiment with A498 renal, 93.6% with CCRF-CEM leukemia and 101% in the experiment with MOLT-4 leukemia.
For `COc1ccc(N=C2CSc3nnc(-c4cc(F)c(Cl)cc4Cl)n3N2)cc1`, the growth in the experiment with SK-MEL-2 melanoma was 25.8%; in the experiment with SN12C renal, 7.26% (active); in the experiment on UO-31 renal, -69.5% (active); in the experiment on TK-10 renal, -48.1% (active); in the experiment with ACHN renal, -26.2% (active); in the experiment with CAKI-1 renal it was -11.2% (active). Further, the growth in the experiment with A498 renal was -41.7% (active); in the experiment with CCRF-CEM leukemia it was -24.4% (active); in the experiment with MOLT-4 leukemia it was -4.82% (active).
Regarding `C=C1C[C@@]2(C)C(CC[C@]3(C)C2CC=C2C4CC(C)(C)C[C@@H](OC(=O)/C(C)=C\C)[C@]4(C(=O)O)CC[C@]23C)C(C)(C)C1=O` (some centres not stated), the growth is 18.8% in the experiment with SK-MEL-2 melanoma; 6.55% (active) in the experiment with SN12C renal; -74.6% (active) with UO-31 renal; 17.2% with TK-10 renal; -83.8% (active) with ACHN renal; -7.09% (active) with CAKI-1 renal. For the same molecule, the growth with A498 renal is -17.4% (active); with CCRF-CEM leukemia it was 2.34% (active); with MOLT-4 leukemia, 7.64% (active).
For the molecule `CCOC(=O)N1C2CCC(C2)N1C(=O)OCC`, the growth is 99% in the experiment with SK-MEL-2 melanoma; 105% in the experiment on SN12C renal; 95.6% with UO-31 renal; 94.7% with TK-10 renal; 106% with ACHN renal; 106% in the experiment on CAKI-1 renal. Further, the growth was 115% with A498 renal, 100% in the experiment on CCRF-CEM leukemia and 93% with MOLT-4 leukemia.
Take `COc1cccc(C2C(C#N)=C(N)Oc3cc4c(cc32)OCO4)c1` (configuration not stated): the growth was 64.7% in the experiment with SK-MEL-2 melanoma; 23.8% with SN12C renal; 39.3% in the experiment with UO-31 renal; 80% in the experiment with TK-10 renal; 29.3% with ACHN renal; 52.4% in the experiment on CAKI-1 renal. In addition, the figures for the growth in the experiment on A498 renal, in the experiment with CCRF-CEM leukemia and with MOLT-4 leukemia were 1.43% (active), 17.4% and 19.4%, respectively.
`CCC(=O)NC1=C(Cl)C(=O)C(NC(=O)CC)=C(Cl)C1=O`: the growth in the experiment on SK-MEL-2 melanoma is 111%; in the experiment on SN12C renal, 101%; in the experiment on UO-31 renal it was 2.01% (active); with TK-10 renal, 50.5%; in the experiment on ACHN renal, 21.2%; in the experiment with CAKI-1 renal it was 103%. The growth in the experiment on A498 renal was 130%; in the experiment with CCRF-CEM leukemia, -42.7% (active); in the experiment on MOLT-4 leukemia, -41.3% (active).
For the molecule `Cc1cc([N+](=O)[O-])c(C)cc1N`, the growth was 107% with SK-MEL-2 melanoma; 106% with SN12C renal; 77.6% with UO-31 renal; 102% in the experiment on TK-10 renal; 103% in the experiment on ACHN renal; 92.8% in the experiment on CAKI-1 renal. In addition, the growth in the experiment with A498 renal was 87.2%; in the experiment with CCRF-CEM leukemia, 106%; in the experiment on MOLT-4 leukemia, 101%.
Consider `c1ccc2oc(-c3cnc4nonc4n3)cc2c1`, for which the growth in the experiment on SK-MEL-2 melanoma was 95%; in the experiment with SN12C renal, 93%; in the experiment with UO-31 renal it was 63.1%; in the experiment on TK-10 renal, 132%; in the experiment on ACHN renal, 82.3%; in the experiment with CAKI-1 renal, 86.8%. Moreover, the growth with A498 renal was 103%; with CCRF-CEM leukemia, 95.8%; with MOLT-4 leukemia, 97.2%.
Turning to `OC(CCCCCCCCC(O)CN1CCc2ccccc2C1)CN1CCc2ccccc2C1` (configuration not stated), the growth in the experiment on SK-MEL-2 melanoma is 111%; with EKVX NSCLC, 89.5%; in the experiment on SN12C renal, 105%; in the experiment on UO-31 renal, 86.1%; in the experiment with TK-10 renal, 103%; in the experiment with ACHN renal, 110%. Further, the growth in the experiment with A498 renal is 107%; in the experiment with MOLT-4 leukemia, 110%.
With `COc1ccc(-c2conc2-n2nc(-c3ccccc3)nc2-c2ccccc2)cc1`, the growth in the experiment on SK-MEL-2 melanoma is 103%; in the experiment with SN12C renal, 101%; with UO-31 renal it was 73.2%; in the experiment with TK-10 renal it was 137%; in the experiment on ACHN renal, 97.2%; in the experiment on CAKI-1 renal, 83.8%. The figures for the growth in the experiment with A498 renal, in the experiment with CCRF-CEM leukemia and in the experiment with MOLT-4 leukemia were 120%, 106% and 99.1%, respectively.
Consider `COc1ccc(Oc2nc(Nc3ccc(N4CCOCC4)cc3)ncc2NC(=O)Nc2cccc(OC)c2)cc1`, for which the growth with SK-MEL-2 melanoma is 39.2%; in the experiment on SN12C renal it was 50.7%; with UO-31 renal, 75.8%; with TK-10 renal, 75.9%; in the experiment with ACHN renal it was 68%; in the experiment on CAKI-1 renal it was 62.2%. Further, the values for the growth in the experiment with A498 renal, in the experiment with CCRF-CEM leukemia and in the experiment on MOLT-4 leukemia were 66.3%, 68.1% and 40.4%, respectively.
For `Cc1ccncc1NC=O`, the growth in the experiment on SK-MEL-2 melanoma was 108%; with SN12C renal, 110%; with UO-31 renal, 96.2%; with TK-10 renal, 102%; in the experiment with ACHN renal, 115%; with A498 renal, 103%. Moreover, the growth in the experiment on CCRF-CEM leukemia is 104%; in the experiment with MOLT-4 leukemia it was 108%.
As to `N=C(N)c1ccc(-c2ccc(-c3ccco3)o2)cc1F`, the growth in the experiment with SK-MEL-2 melanoma is -66.8% (active); with SN12C renal, 39.8%; in the experiment with UO-31 renal, -57.2% (active); in the experiment on TK-10 renal, 7.98% (active); in the experiment on ACHN renal, 12.2%; in the experiment with CAKI-1 renal, 23.1%. For the same molecule, the growth in the experiment with A498 renal was 11.6%; with MOLT-4 leukemia it was 0.311% (active).
